Laboratory results published in the supplement of paper PMC11732987, “Enantioselective OTUD7B fragment discovery through chemoproteomics screening and high-throughput optimisation” (Communications Chemistry, 2025).

Tests used:
Assay in all cases: log2 ratio of Biotin-Ahx-Ub-VS probe labelling (fragment/DMSO); higher = less target engagement (more negative = stronger competition), active = hit call of the paper (q ≤ 0.05, log2 ratio ≤ -1)
Settings in all cases: compound concentration: 200 uM; treatment time: 3 h
USP34 = USP34 (UniProt Q70CQ2)
Chain of USP34 (Q70CQ2 whole entry, the tested form may be a part): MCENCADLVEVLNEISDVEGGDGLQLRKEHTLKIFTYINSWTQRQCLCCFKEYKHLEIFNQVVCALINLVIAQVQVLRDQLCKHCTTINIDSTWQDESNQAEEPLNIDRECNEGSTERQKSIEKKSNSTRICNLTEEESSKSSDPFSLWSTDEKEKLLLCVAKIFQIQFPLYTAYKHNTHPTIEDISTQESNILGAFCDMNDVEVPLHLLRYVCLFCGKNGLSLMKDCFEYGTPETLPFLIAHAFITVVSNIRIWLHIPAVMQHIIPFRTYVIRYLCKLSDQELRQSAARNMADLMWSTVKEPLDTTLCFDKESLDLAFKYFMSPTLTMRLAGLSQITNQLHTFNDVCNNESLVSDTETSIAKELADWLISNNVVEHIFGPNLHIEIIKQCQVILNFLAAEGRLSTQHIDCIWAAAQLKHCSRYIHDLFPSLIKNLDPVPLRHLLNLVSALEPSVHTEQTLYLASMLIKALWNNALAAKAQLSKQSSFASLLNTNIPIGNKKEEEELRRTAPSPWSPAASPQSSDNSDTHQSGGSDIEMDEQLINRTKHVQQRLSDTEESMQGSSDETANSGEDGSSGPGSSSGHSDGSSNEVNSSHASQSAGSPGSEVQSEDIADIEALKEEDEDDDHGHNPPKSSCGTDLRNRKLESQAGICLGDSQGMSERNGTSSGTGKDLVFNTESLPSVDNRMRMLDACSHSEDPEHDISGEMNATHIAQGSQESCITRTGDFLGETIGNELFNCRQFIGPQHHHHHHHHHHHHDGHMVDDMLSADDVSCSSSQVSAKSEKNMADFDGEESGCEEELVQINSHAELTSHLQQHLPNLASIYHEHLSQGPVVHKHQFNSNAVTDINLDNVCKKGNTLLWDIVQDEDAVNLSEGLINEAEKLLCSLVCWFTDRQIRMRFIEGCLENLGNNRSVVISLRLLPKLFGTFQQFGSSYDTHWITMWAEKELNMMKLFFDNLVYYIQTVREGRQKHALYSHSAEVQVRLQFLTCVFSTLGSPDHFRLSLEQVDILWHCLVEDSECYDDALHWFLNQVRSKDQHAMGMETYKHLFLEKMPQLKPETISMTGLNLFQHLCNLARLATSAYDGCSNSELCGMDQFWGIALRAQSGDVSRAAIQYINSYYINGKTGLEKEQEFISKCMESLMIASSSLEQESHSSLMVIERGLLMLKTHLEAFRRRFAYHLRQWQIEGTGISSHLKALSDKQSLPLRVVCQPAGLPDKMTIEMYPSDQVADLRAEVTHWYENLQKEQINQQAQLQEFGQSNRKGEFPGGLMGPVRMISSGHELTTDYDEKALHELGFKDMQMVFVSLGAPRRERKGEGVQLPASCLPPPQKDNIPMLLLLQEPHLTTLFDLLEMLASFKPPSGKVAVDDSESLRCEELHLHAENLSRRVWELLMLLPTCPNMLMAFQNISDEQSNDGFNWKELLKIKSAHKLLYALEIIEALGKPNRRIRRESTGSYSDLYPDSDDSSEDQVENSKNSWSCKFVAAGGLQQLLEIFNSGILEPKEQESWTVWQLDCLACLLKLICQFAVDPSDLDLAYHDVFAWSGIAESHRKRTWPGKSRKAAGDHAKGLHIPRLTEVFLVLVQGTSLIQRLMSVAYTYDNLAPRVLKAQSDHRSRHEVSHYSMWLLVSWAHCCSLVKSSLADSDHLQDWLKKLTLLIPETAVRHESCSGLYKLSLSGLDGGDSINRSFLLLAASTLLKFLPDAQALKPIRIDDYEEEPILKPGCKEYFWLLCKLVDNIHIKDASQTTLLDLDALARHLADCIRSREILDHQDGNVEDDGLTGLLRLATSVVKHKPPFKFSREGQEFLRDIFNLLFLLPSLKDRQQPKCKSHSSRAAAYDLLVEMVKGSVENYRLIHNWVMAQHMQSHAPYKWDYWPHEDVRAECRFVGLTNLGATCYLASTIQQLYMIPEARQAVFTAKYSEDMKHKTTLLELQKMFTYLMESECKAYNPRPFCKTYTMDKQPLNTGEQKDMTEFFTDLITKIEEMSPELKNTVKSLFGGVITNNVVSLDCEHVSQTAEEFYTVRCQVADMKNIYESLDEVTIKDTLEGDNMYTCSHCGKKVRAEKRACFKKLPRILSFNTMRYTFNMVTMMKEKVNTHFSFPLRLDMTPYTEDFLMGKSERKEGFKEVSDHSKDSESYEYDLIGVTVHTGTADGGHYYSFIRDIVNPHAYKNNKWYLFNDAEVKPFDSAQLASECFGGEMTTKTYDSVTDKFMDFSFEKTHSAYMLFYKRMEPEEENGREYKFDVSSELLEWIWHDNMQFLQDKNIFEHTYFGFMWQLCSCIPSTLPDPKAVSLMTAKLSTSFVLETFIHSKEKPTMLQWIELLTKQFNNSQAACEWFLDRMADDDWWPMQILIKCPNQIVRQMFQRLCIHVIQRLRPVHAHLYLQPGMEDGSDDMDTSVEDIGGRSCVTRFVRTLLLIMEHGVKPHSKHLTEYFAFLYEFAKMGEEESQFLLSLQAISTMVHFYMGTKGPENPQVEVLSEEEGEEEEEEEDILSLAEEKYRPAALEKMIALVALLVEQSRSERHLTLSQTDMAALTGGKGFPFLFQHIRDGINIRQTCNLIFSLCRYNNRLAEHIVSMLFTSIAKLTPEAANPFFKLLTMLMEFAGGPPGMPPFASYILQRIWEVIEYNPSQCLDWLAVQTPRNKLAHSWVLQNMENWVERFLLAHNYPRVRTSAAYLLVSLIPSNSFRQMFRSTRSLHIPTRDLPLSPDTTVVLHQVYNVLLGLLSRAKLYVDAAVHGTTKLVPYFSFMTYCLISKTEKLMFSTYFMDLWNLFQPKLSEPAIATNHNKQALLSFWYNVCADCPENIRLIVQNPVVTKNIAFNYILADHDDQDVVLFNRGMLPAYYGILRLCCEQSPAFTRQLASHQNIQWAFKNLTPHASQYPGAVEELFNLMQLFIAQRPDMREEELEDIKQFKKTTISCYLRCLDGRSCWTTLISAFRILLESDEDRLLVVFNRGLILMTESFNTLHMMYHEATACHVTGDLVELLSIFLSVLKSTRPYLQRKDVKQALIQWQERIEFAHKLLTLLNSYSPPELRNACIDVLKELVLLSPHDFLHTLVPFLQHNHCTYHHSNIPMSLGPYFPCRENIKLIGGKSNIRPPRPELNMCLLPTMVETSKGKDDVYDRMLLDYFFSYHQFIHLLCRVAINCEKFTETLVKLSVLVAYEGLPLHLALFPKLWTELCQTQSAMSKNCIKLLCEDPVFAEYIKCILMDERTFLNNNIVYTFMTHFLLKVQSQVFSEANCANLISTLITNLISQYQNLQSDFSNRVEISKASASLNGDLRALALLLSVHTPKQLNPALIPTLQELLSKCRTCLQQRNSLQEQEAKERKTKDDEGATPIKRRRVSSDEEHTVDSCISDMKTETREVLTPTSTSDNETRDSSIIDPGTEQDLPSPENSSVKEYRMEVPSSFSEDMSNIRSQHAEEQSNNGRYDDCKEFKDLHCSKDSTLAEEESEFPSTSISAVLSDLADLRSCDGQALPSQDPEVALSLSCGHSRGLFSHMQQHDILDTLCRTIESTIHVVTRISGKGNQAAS
Method in brief: (§1)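 Fragment (200 µM) or vehicle was incubated for 3 h with triplicate HEK293T lysate samples of 495 µg, which were then treated with Biotin-Ahx-Ub-VS at 0.5 µM final for 1 h. Labelled DUBs were enriched on NeutrAvidin, digested with LysC and trypsin, and analysed by diaPASEF LC-MS/MS. Values are average log2 fragment/vehicle ratios from an unpaired t-test on global-median-normalised Spectronaut label-free quantities, using proteins with ≥2 unique peptides.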

USP36 = target: T1, USP36 (UniProt Q9P275)
T1 sequence (whole entry): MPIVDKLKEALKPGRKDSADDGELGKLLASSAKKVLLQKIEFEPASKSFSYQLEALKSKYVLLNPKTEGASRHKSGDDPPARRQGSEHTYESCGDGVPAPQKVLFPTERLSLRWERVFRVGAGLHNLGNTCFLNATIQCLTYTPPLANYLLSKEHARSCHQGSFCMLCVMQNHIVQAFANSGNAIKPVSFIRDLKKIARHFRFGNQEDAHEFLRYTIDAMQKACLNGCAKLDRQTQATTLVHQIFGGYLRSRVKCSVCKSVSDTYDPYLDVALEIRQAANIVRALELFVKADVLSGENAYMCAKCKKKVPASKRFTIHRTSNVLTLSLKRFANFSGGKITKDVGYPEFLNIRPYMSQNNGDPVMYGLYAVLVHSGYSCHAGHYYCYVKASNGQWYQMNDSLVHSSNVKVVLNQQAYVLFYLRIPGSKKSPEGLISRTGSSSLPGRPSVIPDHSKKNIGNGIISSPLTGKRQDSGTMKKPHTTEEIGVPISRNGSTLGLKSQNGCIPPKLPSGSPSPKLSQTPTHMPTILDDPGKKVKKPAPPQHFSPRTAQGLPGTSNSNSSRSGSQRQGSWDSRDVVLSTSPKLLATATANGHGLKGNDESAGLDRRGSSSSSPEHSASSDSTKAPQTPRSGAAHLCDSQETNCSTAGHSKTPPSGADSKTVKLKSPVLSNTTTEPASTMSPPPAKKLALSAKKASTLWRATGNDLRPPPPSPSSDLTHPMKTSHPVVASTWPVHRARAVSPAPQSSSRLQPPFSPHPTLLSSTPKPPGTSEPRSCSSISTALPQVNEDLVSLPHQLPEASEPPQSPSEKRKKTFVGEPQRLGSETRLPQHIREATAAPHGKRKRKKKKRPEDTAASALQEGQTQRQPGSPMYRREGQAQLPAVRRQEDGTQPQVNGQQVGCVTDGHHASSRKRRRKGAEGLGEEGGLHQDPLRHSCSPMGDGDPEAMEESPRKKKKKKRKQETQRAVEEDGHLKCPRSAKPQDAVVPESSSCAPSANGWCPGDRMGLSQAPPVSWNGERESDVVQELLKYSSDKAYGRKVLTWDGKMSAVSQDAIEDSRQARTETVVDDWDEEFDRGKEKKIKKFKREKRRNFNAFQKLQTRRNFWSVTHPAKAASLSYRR
Method in brief: as §1

USP38 = target: T2, USP38 (UniProt Q8NB14)
T2 sequence (whole entry): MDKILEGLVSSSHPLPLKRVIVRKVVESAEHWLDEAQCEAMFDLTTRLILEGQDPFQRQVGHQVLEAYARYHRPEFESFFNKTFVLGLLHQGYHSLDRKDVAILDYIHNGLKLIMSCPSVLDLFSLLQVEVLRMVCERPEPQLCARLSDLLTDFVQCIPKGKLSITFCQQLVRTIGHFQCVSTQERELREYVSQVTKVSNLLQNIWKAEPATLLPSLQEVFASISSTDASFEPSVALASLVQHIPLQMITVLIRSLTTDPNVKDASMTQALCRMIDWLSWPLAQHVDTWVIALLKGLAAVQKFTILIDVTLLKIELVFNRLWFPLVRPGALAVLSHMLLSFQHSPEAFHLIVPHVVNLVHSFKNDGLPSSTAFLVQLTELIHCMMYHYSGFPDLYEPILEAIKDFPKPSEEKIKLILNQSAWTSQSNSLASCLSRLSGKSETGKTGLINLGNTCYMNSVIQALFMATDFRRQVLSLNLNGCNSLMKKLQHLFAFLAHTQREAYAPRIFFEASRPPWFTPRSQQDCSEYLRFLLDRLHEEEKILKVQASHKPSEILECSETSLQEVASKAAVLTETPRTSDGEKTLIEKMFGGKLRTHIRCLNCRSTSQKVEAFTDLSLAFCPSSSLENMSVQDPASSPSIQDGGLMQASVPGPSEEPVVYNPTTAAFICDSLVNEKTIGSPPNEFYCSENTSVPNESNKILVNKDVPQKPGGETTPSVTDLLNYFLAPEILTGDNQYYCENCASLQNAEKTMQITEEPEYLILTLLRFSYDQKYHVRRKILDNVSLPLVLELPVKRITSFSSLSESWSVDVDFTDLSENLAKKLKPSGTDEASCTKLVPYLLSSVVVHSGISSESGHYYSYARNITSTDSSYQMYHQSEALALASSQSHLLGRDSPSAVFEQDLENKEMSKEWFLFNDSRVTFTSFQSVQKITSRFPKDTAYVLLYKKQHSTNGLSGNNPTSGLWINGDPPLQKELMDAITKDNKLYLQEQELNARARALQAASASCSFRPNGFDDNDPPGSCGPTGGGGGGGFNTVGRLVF
Method in brief: as §1

USP39 = target: T3, USP39 (UniProt Q53GS9)
T3 sequence (whole entry): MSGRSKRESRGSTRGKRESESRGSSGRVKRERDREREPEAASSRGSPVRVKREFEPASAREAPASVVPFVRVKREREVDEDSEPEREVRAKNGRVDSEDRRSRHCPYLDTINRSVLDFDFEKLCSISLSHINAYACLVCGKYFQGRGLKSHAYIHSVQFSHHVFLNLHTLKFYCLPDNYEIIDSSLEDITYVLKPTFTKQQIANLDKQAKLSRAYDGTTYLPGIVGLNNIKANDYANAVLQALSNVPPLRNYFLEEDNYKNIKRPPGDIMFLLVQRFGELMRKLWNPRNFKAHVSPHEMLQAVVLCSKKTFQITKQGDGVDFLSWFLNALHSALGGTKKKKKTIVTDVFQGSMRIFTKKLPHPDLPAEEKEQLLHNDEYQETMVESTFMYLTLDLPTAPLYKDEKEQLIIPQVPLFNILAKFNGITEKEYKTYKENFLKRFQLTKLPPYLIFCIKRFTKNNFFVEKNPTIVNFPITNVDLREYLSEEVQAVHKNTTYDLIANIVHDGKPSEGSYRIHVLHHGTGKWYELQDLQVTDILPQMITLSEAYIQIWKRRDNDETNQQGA
Method in brief: as §1

USP4 = target: T4, USP4 (UniProt Q13107)
T4 sequence (whole entry): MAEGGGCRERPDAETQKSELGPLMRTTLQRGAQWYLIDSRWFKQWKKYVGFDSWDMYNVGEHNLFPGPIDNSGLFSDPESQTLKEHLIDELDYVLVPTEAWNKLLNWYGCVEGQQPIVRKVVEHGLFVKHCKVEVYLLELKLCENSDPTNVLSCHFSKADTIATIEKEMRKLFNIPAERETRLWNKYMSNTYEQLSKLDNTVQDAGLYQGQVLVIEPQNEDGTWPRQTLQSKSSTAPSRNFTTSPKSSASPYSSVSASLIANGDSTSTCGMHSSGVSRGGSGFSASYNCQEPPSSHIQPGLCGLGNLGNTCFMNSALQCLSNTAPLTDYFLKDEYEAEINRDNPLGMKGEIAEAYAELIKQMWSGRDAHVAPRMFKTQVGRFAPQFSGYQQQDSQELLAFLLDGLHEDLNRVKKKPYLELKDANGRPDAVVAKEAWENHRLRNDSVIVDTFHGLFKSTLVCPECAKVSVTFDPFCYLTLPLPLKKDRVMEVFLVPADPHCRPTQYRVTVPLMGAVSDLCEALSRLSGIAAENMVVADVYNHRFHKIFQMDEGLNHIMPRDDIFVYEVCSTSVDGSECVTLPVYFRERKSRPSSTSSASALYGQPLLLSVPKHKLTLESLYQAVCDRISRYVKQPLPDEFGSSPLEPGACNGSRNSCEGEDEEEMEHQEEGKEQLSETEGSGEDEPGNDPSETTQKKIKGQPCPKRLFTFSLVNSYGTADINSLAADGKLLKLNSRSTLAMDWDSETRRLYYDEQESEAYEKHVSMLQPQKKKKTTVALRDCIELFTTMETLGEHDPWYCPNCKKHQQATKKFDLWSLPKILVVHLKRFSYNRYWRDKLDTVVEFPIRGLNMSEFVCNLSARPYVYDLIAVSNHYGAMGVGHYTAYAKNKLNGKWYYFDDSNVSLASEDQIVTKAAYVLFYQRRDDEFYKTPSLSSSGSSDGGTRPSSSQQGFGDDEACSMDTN
Method in brief: as §1

Measured: log2 ratio of Biotin-Ahx-Ub-VS probe labelling

Cl.O=C(CCl)NCCc1ncc(F)cc1F
inactive: USP34 -0.216 | USP36 -0.308 | USP38 -0.203 | USP39 -0.202 | USP4 0.0209
